Assay results reported in PubChem BioAssay (NCATS).
Inconclusive results are not listed. The source made the active and inactive calls. Calls follow the shape of the dose curve; as a rule, active = well fitted curve in the direction sought with a large enough effect; inconclusive = small, poorly fitted or top-dose-only effect, or another doubt; inactive = no such curve, though single readings can be large; an effect the other way counts as inactive or inconclusive. Non-standard residues stand in square brackets, D forms with d. Residues, ends and D or L forms follow the SMILES beside them.

Key:
[1] = BET inhibitor-based combinations targeting novel dependencies in MECOM-rearranged (r) AML: SET-2 cell line (AID 2202231); conditions: SET-2 AML cells viability, CellTiter-Glo luminescence, 48 h; viability: active compounds read low, concentration not given here; also: nearly all actives have a fitted effect of over 35% in size;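 as to viability: plate controls were DMSO treated cells for no effect and wells without cells for full effect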
Method in brief: (§1)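 500 cells/well; 11-pt dose curve; 48 h, standard incubator; CellTiter-Glo luminescence after 15 min RT; DMSO/empty-well normalization; AUC plus Z-AUC (mean-centered within each line).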

[2] = BET inhibitor-based combinations targeting novel dependencies in MECOM-rearranged (r) AML: OCI-AML3 cell line (AID 2202232); conditions: Potency: OCI-AML3 viability; also: nearly all actives have a fitted effect of over 35% in size;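 as to viability (% of control): series mostly up to about 46 µM; plate controls were DMSO vehicle wells for no effect and wells without cells for full effect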
Method in brief: as §1

[3] = BET inhibitor-based combinations targeting novel dependencies in MECOM-rearranged (r) AML: MV-4-11 cell line (AID 2202233); also: nearly all actives have a fitted effect of over 45% in size;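 as to viability, % of control: plate controls were DMSO for no effect and blank wells for full effect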
Method in brief: (§2)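 Cells were plated at 500 per well and exposed to each drug across an 11-point dose range for 48 hr at standard incubator conditions. Viability was read by CellTiter-Glo luminescence, and activity was expressed as AUC and per-cell-line Z-transformed AUC.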

[4] = BET inhibitor-based combinations targeting novel dependencies in MECOM-rearranged (r) AML: HNT-34 cell line (AID 2202234); also: nearly all actives have a fitted effect of over 35% in size;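 as to viability (% of control): plate controls were vehicle wells for no effect and cell-free wells for full effect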
Method in brief: as §2

[5] = BET inhibitor-based combinations targeting novel dependencies in MECOM-rearranged (r) AML: UCSD-AML1 cell line (AID 2202235); also: nearly all actives have a fitted effect of over 40% in size;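 as to viability (% of control): series mostly up to about 46 µM; plate controls were DMSO vehicle wells for no effect and blank wells for full effect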
Method in brief: as §2

[6] = BET inhibitor-based combinations targeting novel dependencies in MECOM-rearranged (r) AML: AML-194 cell line (AID 2202237; also: nearly all actives have a fitted effect of over 40% in size;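 as to viability (% of control): plate controls were vehicle wells for no effect and wells without cells for full effect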)
Method in brief: as §1

[7] = BET inhibitor-based combinations targeting novel dependencies in MECOM-rearranged (r) AML: AML-191 cell line (AID 2202236; also: nearly all actives have a fitted effect of over 35% in size;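 as to viability (% of control): plate controls were vehicle wells for no effect and wells without cells for full effect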)
Method in brief: as §1
Potency is read from the fitted curve at half-maximal effect.

C/C=C/C/C=C/CCC(=O)[C@H]1O[C@H]1C(N)=O
active: Potency [1] 20.9 µM | Potency [2] 11.8 µM | Potency [3] 20.9 µM | Potency [4] 14.8 µM | Potency [5] 20.9 µM | Potency [6] 26.3 µM

CNCCCOc1cc(F)c(-c2c(Cl)nc3ncnn3c2N[C@@H](C)C(F)(F)F)c(F)c1
active: Potency [1] 0.148 µM | Potency [2] 0.0833 µM | Potency [3] 0.0934 µM | Potency [4] 0.0742 µM | Potency [5] 0.118 µM | Potency [6] 0.105 µM

Cc1ccc(C(=O)OCc2ccc([C@@H](CN)C(=O)Nc3ccc4cnccc4c3)cc2)c(C)c1
active: Potency [1] 14.4 µM | Potency [2] 8.11 µM | Potency [3] 3.23 µM | Potency [4] 5.12 µM | Potency [7] 9.1 µM | Potency [6] 8.11 µM

C/C(=N\NC(=O)c1cccc(S(=O)(=O)N2CCOCC2)c1)c1cc(Cl)ccc1O
active: Potency [1] 6.61 µM | Potency [2] 1.86 µM | Potency [3] 5.9 µM | Potency [4] 2.95 µM | Potency [7] 2.09 µM | Potency [6] 4.17 µM

Cc1ccc(-n2[nH]c(C)c(N=Nc3cccc(-c4cccc(C(=O)O)c4)c3O)c2=O)cc1C
inactive: viability [1] 109% | Potency [2] | Potency [3] | Potency [4] | Potency [5] | Potency [6]

CN(C)C/C=C/C(=O)Nc1ccc(C(=O)N2CCC[C@@H](Nc3ncc(Cl)c(-c4c[nH]c5ccccc45)n3)C2)cc1
active: Potency [1] 5.9 µM | Potency [2] 0.372 µM | Potency [3] 0.235 µM | Potency [4] 0.235 µM | Potency [5] 0.468 µM | Potency [7] 2.35 µM | Potency [6] 1.66 µM

CCN[C@H]1C[C@H](C)S(=O)(=O)c2sc(S(N)(=O)=O)cc21
inactive: viability [1] 114% | Potency [2] | Potency [3] | Potency [4] | Potency [5] | Potency [7] | Potency [6]

CC(=O)Nc1ccc(O)cc1
inactive: viability [1] 94.1% | Potency [2] | Potency [3] | Potency [4] | Potency [5] | Potency [7] | Potency [6]

CN(C)CCN1C(=O)c2cccc3cc(NC(N)=O)cc(c23)C1=O
active: Potency [1] 18.6 µM | Potency [2] 13.2 µM | Potency [3] 2.95 µM | Potency [4] 8.33 µM | Potency [5] 5.9 µM | Potency [7] 9.34 µM | Potency [6] 9.34 µM

CCC[C@H](NC(=O)/C(C#N)=C/c1cccc(Br)n1)c1ccccc1
active: Potency [1] 4.17 µM | Potency [2] 3.32 µM | Potency [3] 2.95 µM | Potency [4] 2.95 µM | Potency [5] 3.32 µM | Potency [7] 3.72 µM | Potency [6] 7.42 µM

CCOCOC[C@H](C[C@H](C)C(=O)NO)NC(=O)c1ccc(Oc2ccccc2)cc1
active: Potency [2] 23.5 µM | Potency [4] 26.3 µM
inactive: viability [1] 117% | Potency [3] | Potency [5] | Potency [6]

O=C1NC(=O)/C(=C/c2ccc3nccc(-c4ccncc4)c3c2)S1
active: Potency [1] 14.8 µM | Potency [2] 1.05 µM | Potency [3] 0.833 µM | Potency [4] 1.05 µM | Potency [7] 0.934 µM

COc1nnc2ccc(N3CCC(c4ccc(OCCN5CCN(C)C(=O)[C@H]5C)cc4)CC3)nn12
active: Potency [1] 0.148 µM | Potency [2] 0.0417 µM | Potency [3] 0.059 µM | Potency [4] 0.105 µM | Potency [7] 0.0833 µM

O=c1c(-c2ccc(O)cc2)coc2c([C@@H]3O[C@H](CO)[C@@H](O)[C@H](O)[C@H]3O)c(O)ccc12
inactive: viability [1] 113% | Potency [2] | Potency [3] | Potency [4] | Potency [5] | Potency [7] | Potency [6]

O=C(O)CNC(=O)c1nc(Cl)c2ccccc2c1O
inactive: viability [1] 122% | Potency [2] | Potency [3] | Potency [4] | Potency [7] | Potency [6]

COc1cc2c(NC3CCN(C)CC3)nc(N3CCCN(C)CC3)nc2cc1OCCCN(C)C
inactive: viability [1] 112% | Potency [2] | Potency [3] | Potency [4] | Potency [7]

C=CC[N+]1([C@H]2C[C@H]3[C@@H]4CC[C@H]5C[C@H](O)[C@@H](N6CCOCC6)C[C@]5(C)[C@H]4CC[C@]3(C)[C@H]2OC(C)=O)CCCC1
inactive: viability [1] 115% | Potency [2] | Potency [3] | Potency [4] | Potency [5] | Potency [7] | Potency [6]

O=C(NO)c1cnc(NC2(c3ccccc3)CC2)nc1
active: Potency [1] 6.61 µM | Potency [2] 5.9 µM | Potency [3] 3.32 µM | Potency [4] 6.61 µM | Potency [5] 8.33 µM | Potency [7] 7.42 µM | Potency [6] 8.33 µM

Nc1cc(COc2c(Cl)cc(C[C@H](N)C(=O)O)cc2Cl)c2oc(-c3ccccc3)nc2c1
inactive: Potency [4] | Potency [5] | Potency [6]
active: Potency [1] 11.8 µM | Potency [2] 13.2 µM | Potency [3] 10.5 µM

N#Cc1c(N(CC(=O)O)CC(=O)O)sc(C(=O)O)c1CC(=O)O
inactive: viability [1] 117% | Potency [2] | Potency [3] | Potency [4] | Potency [5] | Potency [7] | Potency [6]

Cc1cc(O[C@@H](CCC(F)(F)F)c2ccc(C(=O)NCCC(=O)O)cc2)cc(C)c1-c1ccc(C(C)(C)C)cc1
active: Potency [1] 20.9 µM | Potency [2] 20.9 µM | Potency [3] 18.6 µM | Potency [4] 20.9 µM | Potency [7] 16.6 µM | Potency [6] 26.3 µM

CCC(C(=O)O)C1CCC(C)C(C(C)C(O)C(C)C(=O)C(CC)C2OC3(C=CC(O)[C@@]4(CC[C@](C)(C5CC[C@@](O)(CC)C(C)O5)O4)O3)C(C)CC2C)O1 (some centres not stated)
active: Potency [1] 5.25 µM | Potency [2] 1.48 µM | Potency [3] 1.66 µM | Potency [4] 0.525 µM | Potency [5] 13.2 µM | Potency [7] 2.35 µM | Potency [6] 1.18 µM

COc1cc(C(=O)O)ccc1NC(=O)[C@@H]1N[C@@H](CC(C)(C)C)[C@](C#N)(c2ccc(Cl)cc2F)[C@H]1c1cccc(Cl)c1F
inactive: viability [1] 112%
active: Potency [2] 2.09 µM | Potency [3] 0.132 µM | Potency [4] 0.132 µM | Potency [7] 0.742 µM | Potency [6] 0.833 µM

N=C(N)c1ccc2nc(-c3cc(CC(=O)N[C@@H](CC(=O)O)C(=O)O)cc(-c4cc(S(N)(=O)=O)ccc4O)c3O)[nH]c2c1
inactive: viability [1] 117% | Potency [2] | Potency [3] | Potency [4] | Potency [5] | Potency [6]

CC(c1cc2ccccc2s1)N(O)C(N)=O (configuration not stated)
inactive: viability [1] 106% | Potency [2] | Potency [3] | Potency [4] | Potency [5] | Potency [6]

O=C(/C=C/c1ccc2ccc(C(F)(F)F)cc2n1)c1ccncc1
active: Potency [1] 2.63 µM | Potency [2] 1.86 µM | Potency [3] 1.05 µM | Potency [4] 1.32 µM | Potency [5] 1.66 µM | Potency [7] 1.86 µM | Potency [6] 2.35 µM

CC(C)(S)[C@@H](N)C(=O)O
inactive: viability [1] 116% | viability (% of control) [2] 118% [at 5.12 µM] | viability, % of control [3] 125% [at 5.12 µM] | viability (% of control) [4] 108% [at 5.12 µM] | viability (% of control) [5] 112% [at 5.12 µM] | viability (% of control) [6] 114% [at 5.12 µM]

COCc1c(-c2ccc(NC(=O)Nc3cc(C(F)(F)F)ccc3F)c(F)c2)c2c(N)ncnn2c1CN1CCOCC1
active: Potency [1] 6.61 µM | Potency [2] 10.5 µM | Potency [3] 0.0263 µM | Potency [4] 2.35 µM | Potency [5] 6.61 µM | Potency [7] 5.9 µM | Potency [6] 5.9 µM

C[C@H]1O[C@H](O[C@H]2[C@H](O)[C@@H](O)[C@@H](O[C@H]3[C@H](O)[C@@H](O)C(O)O[C@@H]3CO)O[C@@H]2CO)[C@H](O)[C@@H](O)[C@@H]1N[C@H]1C=C(CO)[C@@H](O)[C@H](O)[C@H]1O (some centres not stated)
inactive: viability [1] 101% | Potency [2] | Potency [3] | Potency [4] | Potency [5] | Potency [6]

C/C(=C\c1csc(C)n1)[C@@H]1C[C@@H]2O[C@]2(C)CCC[C@H](C)[C@H](O)[C@@H](C)C(=O)C(C)(C)[C@@H](O)CC(=O)N1
active: Potency [1] 0.0525 µM | Potency [2] 0.0209 µM | Potency [3] 0.0332 µM | Potency [4] 0.0148 µM | Potency [5] 0.0166 µM | Potency [6] 0.0295 µM

CC(C)C[C@@H]1NC(=O)[C@@H](C(C)C)NC(=O)[C@@H]2CCCN2C(=O)[C@@H](CC(=O)O)NC(=O)[C@@H](Cc2c[nH]c3ccccc23)NC1=O (cyclo(L[dW][dD]P[dV]))
inactive: viability [1] 110% | Potency [2] | Potency [3] | Potency [4] | Potency [5] | Potency [7] | Potency [6]

Nc1ccn([C@@H]2O[C@H](CO)[C@@H](O)[C@H]2O)c(=O)n1
inactive: viability [1] 117% | Potency [2] | Potency [4] | Potency [5] | Potency [6]
active: Potency [3] 16.6 µM

O=C(NO)c1ccc(C2=Nc3ccccc3Oc3ccccc32)cc1
active: Potency [1] 2.95 µM | Potency [2] 5.25 µM | Potency [3] 1.86 µM | Potency [4] 3.72 µM | Potency [7] 3.32 µM | Potency [6] 4.68 µM

Cc1ccc(Sc2ccccc2N2CCNCC2)c(C)c1
active: Potency [1] 18.6 µM | Potency [2] 20.9 µM | Potency [3] 20.9 µM | Potency [4] 16.6 µM | Potency [5] 16.6 µM | Potency [7] 18.6 µM | Potency [6] 11.8 µM

O=C(NOCCO)c1ccc2cncn2c1Nc1ccc(I)cc1F
active: Potency [1] 18.6 µM | Potency [2] 0.0934 µM | Potency [3] 0.742 µM | Potency [4] 0.525 µM | Potency [5] 1.32 µM | Potency [6] 1.66 µM

Cn1cc(C[C@@H](N)C(=O)O)c2ccccc21
inactive: viability [1] 113% | viability (% of control) [2] 111% [at 8.46 µM] | viability, % of control [3] 103% [at 8.46 µM] | viability (% of control) [4] 100% [at 8.46 µM] | viability (% of control) [5] 112% [at 8.46 µM] | viability (% of control) [7] 110% [at 8.46 µM] | viability (% of control) [6] 109% [at 8.46 µM]

CC1(C)S[C@H]2[C@H](NC(=O)[C@@H](N)c3ccc(O)cc3)C(=O)N2[C@H]1C(=O)O
inactive: viability [1] 99.7% | Potency [2] | Potency [3] | Potency [4] | Potency [5] | Potency [7] | Potency [6]

CC(=O)c1cc2c(o1)C(=O)c1ccccc1C2=O
active: Potency [1] 2.63 µM | Potency [2] 2.63 µM | Potency [3] 0.833 µM | Potency [4] 2.35 µM | Potency [5] 2.95 µM | Potency [7] 2.35 µM | Potency [6] 2.35 µM
